Compound activity: PubChem BioAssay, National Center for Advancing Translational Sciences (NCATS)
HEK293 tox – Cytotoxic Profiling in HEK 293 Cell Line of Diverse Libraries Using Quantitative High-Throughput Screening; HEK 293 viability, ATP luminescence (CellTiter-Glo), 48-72 h; Potency, µM (highest dose often 115 µM), most hits filed as inhibitors; 94,000 tested, 6.6% active; AID 1345083, 2018; further: nearly all actives have a fitted effect of over 60% in size
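Cytotoxicity was scored by loss of ATP-coupled luminescence (CellTiter-Glo) in HEK 293 cells. Compound treatment ran 48 or 72 hr at 37 degree Celsius, 5% CO2, 95% humidity.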
GPT2 inhibitor – Primary qHTS assay for inhibitors of Glutamate pyruvate transaminase 2 (GPT2). AID 1671188, 2021. Potency, µM (series often up to 57.7 µM), usual class: inhibitors. Recombinant GPT2, coupled pyruvate oxidase/HRP Amplex Red fluorescence. 100,000 tested, 0.25% active; further: nearly all actives have a fitted effect of over 60% in size
Target sequence (Q8TD30 whole entry, looked up): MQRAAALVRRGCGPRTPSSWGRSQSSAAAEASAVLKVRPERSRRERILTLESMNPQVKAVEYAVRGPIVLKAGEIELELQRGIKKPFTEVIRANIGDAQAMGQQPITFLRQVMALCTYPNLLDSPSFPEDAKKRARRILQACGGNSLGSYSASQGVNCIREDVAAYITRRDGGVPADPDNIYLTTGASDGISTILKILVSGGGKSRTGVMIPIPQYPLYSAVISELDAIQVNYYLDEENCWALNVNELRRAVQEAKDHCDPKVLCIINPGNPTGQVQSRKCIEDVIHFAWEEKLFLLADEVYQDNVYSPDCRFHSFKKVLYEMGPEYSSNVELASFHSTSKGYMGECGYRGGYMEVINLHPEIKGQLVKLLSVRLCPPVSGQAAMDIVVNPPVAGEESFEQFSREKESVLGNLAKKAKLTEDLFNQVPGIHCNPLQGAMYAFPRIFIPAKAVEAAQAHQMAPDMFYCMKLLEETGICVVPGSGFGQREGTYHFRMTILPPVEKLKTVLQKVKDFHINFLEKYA
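Fluorescence read-out: pyruvate from GPT2 turnover coupled to pyruvate oxidase, HRP and Amplex Red (0.2mM ThPP, 0.2U/mL PO and HRP, 50uM Amplex final). Substrates 250uM a-KG, 2mM L-alanine; enzyme 10ng/uL; 30 min RT.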
FLuc inh – Firefly luciferase inhibition profiling of diverse chemical library using quantitative high-throughput screening. purified P. pyralis luciferase, luminescence, biochemical. Luciferin 4-monooxygenase (Photinus pyralis), P08659. Potency, µM (series often up to 115 µM), usual class: inhibitors. AID 1347043, 2019. 76,000 tested, 2.5% active; further: nearly all actives have a fitted effect of over 65% in size
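Luminescence read by CCD imager after adding enzyme (10nM final) to wells holding compound, titrated in qHTS. Substrates 10uM each D-luciferin and ATP; buffer 50mM Tris acetate pH 7.5, 10mM Mg acetate, Tween-20, BSA.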
hNpr1 antagonist – Natriuretic polypeptide receptor (hNpr1) antagonism - Primary qHTS; Atrial natriuretic peptide receptor 1 (Homo sapiens), P16066; HEK293 hNpr1 GloSensor cGMP, ANP-stimulated luminescence; Potency, µM (series often up to 46.3 µM), actives largely listed as inhibitors; 76,000 tested, 1.6% active; AID 1347048, 2019; calls by dose curve; further: nearly all actives have a fitted effect of over 60% in size
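Compound pre-incubated 30 min at room temperature on GloSensor-loaded HEK293 cells stably carrying hNpr1 and the pGS-40F cGMP biosensor. Stimulation uses hNppA at 0.1 nM final; luminescence is taken at baseline and 20 min post-agonist.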
3T3 cytotox – Cytotoxic Profiling in NIH 3T3 Cell Line of Diverse Libraries Using Quantitative High-Throughput Screening; NIH 3T3 viability, CellTiter-Glo ATP luminescence, 48-72 h; Potency, µM (doses to about 96.7 µM), hits mostly inhibitors; 94,000 tested, 4.3% active; further: nearly all actives have a fitted effect of over 55% in size
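Cytotoxicity is measured as loss of cellular ATP: NIH 3T3 cells (400/well) are exposed to compound for 48 or 72 hr at 37 °C, then CellTiter-Glo luminescence is imaged after 10 min at room temperature.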
NPR1 antag cnf – Natriuretic polypeptide receptor (hNpr1) antagonism - Confirmation | shares compounds with hNpr1 antagonist | HEK293 hNpr1 cGMP GloSensor luminescence, ANP-stimulated | Potency, µM (top dose mostly 57.6 µM), hits mostly inhibitors | 1,400 tested, 76% active | AID 1347044, 2019; calls by dose curve; further: nearly all actives have a fitted effect of over 70% in size
Npr2 selectivity – Natriuretic polypeptide receptor (hNpr2) antagonism - Subtype selectivity assay; HEK293 hNpr2 GloSensor cGMP luminescence, CNP-stimulated; AID 1347046, 2019; 1,400 tested, 67% active; Potency, µM (top dose mostly 57.6 µM), most hits filed as inhibitors; shares compounds with hNpr1 antagonist; calls by dose curve; further: nearly all actives have a fitted effect of over 70% in size
FLuc inh counter – Natriuretic polypeptide receptor (hNpr1) antagonism - Confirmation firefly luciferase (FLuc) inhibition counterscreen | shares compounds with hNpr1 antagonist | Potency, µM (doses to about 57.6 µM), most hits filed as inhibitors | AID 1347047, 2019 | purified FLuc enzyme, luminescence, Km substrate | 1,400 tested, 0.7% active
GloSensor ctrl – Natriuretic polypeptide receptor (hNpr1) antagonism - Counterscreen GloSensor control cell line; shares compounds with hNpr1 antagonist; HEK293 GloSensor cGMP, SNP-stimulated, luminescence; Potency, µM (titrated, usually from 57.6 µM), actives largely listed as inhibitors; 1,400 tested, 69% active; AID 1347051, 2019; calls by dose curve; further: nearly all actives have a fitted effect of over 70% in size
Large screens that a line does not name were inactive (follow-up assays come after a bar, where shown). Most compounds without a hit are left out; they make up all but 10% or so of the library. Unless noted, the call rests on the fitted dose curve; in most records, active means well fitted curve in the direction sought with a large enough effect; inconclusive means small, poorly fitted or top-dose-only effect, or another doubt; inactive means no such curve, though single readings can be large; an effect the other way counts as inactive or inconclusive.

O=C(NCc1ccccc1)C1CCN(C(=O)c2ncn3c2COC(c2ccc(F)cc2)C3)CC1 (stereo not drawn)	FLuc inh inconclusive
COc1cccc(N2C(=O)NC(=NC3CCCCC3)C23CCCN(Cc2ccccc2)C3)c1 (stereo not drawn)	HEK293 tox inconclusive, 3T3 cytotox inconclusive (no result: FLuc inh, hNpr1 antagonist)
CCOC(=O)C1(Cc2ccc(OC)cc2)CCN(C(=O)c2cccc(Cl)c2)CC1	HEK293 tox inconclusive, FLuc inh inconclusive, 3T3 cytotox inconclusive
O=S(=O)(c1ccccc1C(F)(F)F)N1CC(c2nc(-c3ccncc3)no2)C1	HEK293 tox inconclusive, GPT2 inhibitor inconclusive, 3T3 cytotox inconclusive
O=C(c1ccccc1)N1CCc2sc(C(=O)N3CCN(c4ccccc4)CC3)cc2C1	HEK293 tox inconclusive, hNpr1 antagonist 10µM, 3T3 cytotox inconclusive | NPR1 antag cnf 22µM | Npr2 selectivity 27µM | FLuc inh counter inactive | GloSensor ctrl 22µM
COc1ccc(C(=O)N2CCC[C@H]2c2nc(-c3ccccc3Cl)no2)cc1OC	HEK293 tox inconclusive
CC(C)c1noc(-c2cn(C3CCN(C(=O)c4ccc[nH]4)CC3)nn2)n1	none
Cc1nc(-c2ccc(OC3CCN(C(=O)c4cc(C)n(C)n4)C3)cc2)no1 (stereo not drawn)	HEK293 tox inconclusive, hNpr1 antagonist inconclusive, 3T3 cytotox inconclusive | NPR1 antag cnf inconclusive | Npr2 selectivity inconclusive | FLuc inh counter inactive | GloSensor ctrl inconclusive
O=C(Cc1ccccc1)NCCC1CCN(C(=O)Nc2ccccc2)CC1	none
COc1cc(OC)c(NC(=O)Cn2c(N(C)Cc3ccccc3)nc(C)cc2=O)cc1Cl	HEK293 tox 22.4µM, hNpr1 antagonist 10µM, 3T3 cytotox inconclusive | NPR1 antag cnf 21.7µM | Npr2 selectivity 21.7µM | FLuc inh counter inactive | GloSensor ctrl 19.3µM
COc1ccc(C(=O)N2CCC3(CC2)NC(=O)N(Cc2ccc(F)cc2)C3=O)cc1F	HEK293 tox inconclusive, hNpr1 antagonist 12.6µM, 3T3 cytotox inconclusive | NPR1 antag cnf 19.3µM | Npr2 selectivity 21.7µM | FLuc inh counter inactive | GloSensor ctrl 21.7µM
COC(=O)c1ccc(COC(=O)C2=CN(C)S(=O)(=O)N=C2C)o1	hNpr1 antagonist inconclusive | NPR1 antag cnf 24.3µM | Npr2 selectivity inconclusive | FLuc inh counter inactive | GloSensor ctrl 19.3µM
COc1ccc(-c2noc(CC3CCN(C(=O)COc4cccc(C)c4)CC3)n2)cc1	HEK293 tox inconclusive, hNpr1 antagonist 15.8µM, 3T3 cytotox inconclusive | NPR1 antag cnf 21.7µM | Npr2 selectivity 24.3µM | FLuc inh counter inactive | GloSensor ctrl 24.3µM
COc1ccc(CCNC(=O)c2ccc3oc(-c4ccnc(Cl)c4)nc3c2)cc1	none (no result: FLuc inh, hNpr1 antagonist)
COc1ccc(CCC(=O)N2CCN(C(=O)c3nnn4c3COC(c3ccc(C)cc3)C4)CC2)cc1 (stereo not drawn)	HEK293 tox inconclusive
CC1=C[C@@H](CNC(=O)CC(C)(C)CC(=O)O)[C@H](C(C)C)C[C@H]1Cc1nc2ccc(F)cc2[nH]1	none
COCc1nc(-c2ccc(OC3CN(C(=O)NC(C)C)C3)cc2)no1	HEK293 tox inconclusive, hNpr1 antagonist 12.6µM | NPR1 antag cnf 24.3µM | Npr2 selectivity 24.3µM | FLuc inh counter inactive | GloSensor ctrl 24.3µM
O=C1NCCCCCCN(Cc2cccc(F)c2)[C@H]2C[C@H](C(=O)N3CCc4ccccc4C3)C[C@@H]12	HEK293 tox 25.1µM, hNpr1 antagonist 15.8µM, 3T3 cytotox 39.8µM | NPR1 antag cnf inconclusive | Npr2 selectivity inconclusive | FLuc inh counter inactive | GloSensor ctrl inactive
COc1ccc(CN2CCC3(CC2)CC(C(C)C)=NO3)cc1	HEK293 tox inconclusive, GPT2 inhibitor inconclusive, 3T3 cytotox inconclusive
COc1cc(C(=O)N2CCC(Cc3nc(-c4ccc(F)cc4)no3)CC2)cc(OC)c1OC	HEK293 tox inconclusive, hNpr1 antagonist 12.6µM, 3T3 cytotox inconclusive | NPR1 antag cnf 13.7µM | Npr2 selectivity 19.3µM | FLuc inh counter inactive | GloSensor ctrl 15.3µM
O=C(NCc1ccc(C(F)(F)F)cc1)[C@@H]1CCCN1c1nccc(Nc2ccccc2Cl)n1	HEK293 tox inconclusive, 3T3 cytotox inconclusive (no result: FLuc inh, hNpr1 antagonist)
COc1cccc(Nc2ccc3c(n2)C(C)(C(=O)NC2CCN(C)CC2)CN(C)C3)c1 (stereo not drawn)	3T3 cytotox inconclusive
CSc1ccc(CNC(=O)C2CCN(c3cc(C(F)(F)F)ncn3)CC2)cc1	HEK293 tox inconclusive, hNpr1 antagonist 13µM, 3T3 cytotox inconclusive | NPR1 antag cnf 19µM | Npr2 selectivity 22µM | FLuc inh counter inactive | GloSensor ctrl 15µM
CCCn1cc(C(=O)NCC2COc3cc(OC)ccc3C2)c(C)n1 (stereo not drawn)	HEK293 tox inconclusive, hNpr1 antagonist 11µM, 3T3 cytotox inconclusive | NPR1 antag cnf 19µM | Npr2 selectivity 22µM | FLuc inh counter inactive | GloSensor ctrl 19µM
CC1Oc2ccc(NC(=O)c3ccc(F)cc3)cc2CN(Cc2ccccc2Cl)C1=O (stereo not drawn)	HEK293 tox inconclusive, GPT2 inhibitor inconclusive, 3T3 cytotox inconclusive
O=C(N[C@H]1CO[C@H]2[C@@H]1OC[C@@H]2n1nnnc1Oc1ccc2c(c1)OCO2)c1ccc(C(F)(F)F)cc1	HEK293 tox inconclusive, hNpr1 antagonist 7.9µM, 3T3 cytotox inconclusive | NPR1 antag cnf 6.9µM | Npr2 selectivity 8.6µM | FLuc inh counter inactive | GloSensor ctrl 5.4µM
COc1ccccc1-c1ccc2ncc(Nc3cccnc3OC)n2n1	HEK293 tox inconclusive, 3T3 cytotox inconclusive
COc1ccc(-c2cn3c(n2)N(C(=O)Cc2cccs2)CCC3)cc1	HEK293 tox inconclusive, 3T3 cytotox inconclusive
